For 7 molecules, inhibition results are on record in ChEMBL document CHEMBL1961873, “Compounds: GSK PKIS; Assays: Nanosyn kinase panel” (2012).

In experiment [1] the target is Serine/threonine-protein kinase MARK2 (Homo sapiens) (UniProt Q7KZI7). As to conditions: at 1 µM.
Experiment [2] deals with PAS domain-containing serine/threonine-protein kinase (Homo sapiens) (UniProt Q96RG2). As to conditions: at 0.1 µM.
Experiment [3] has the same target. As to conditions: at 1 µM.
In experiment [4] the target is Phosphorylase b kinase gamma catalytic chain, skeletal muscle/heart isoform (Homo sapiens) (UniProt Q16816). The note with it: at 0.1 µM.
Sequence of Phosphorylase b kinase gamma catalytic chain, skeletal muscle/heart isoform (Homo sapiens) (Q16816 whole entry, looked up, canonical isoform): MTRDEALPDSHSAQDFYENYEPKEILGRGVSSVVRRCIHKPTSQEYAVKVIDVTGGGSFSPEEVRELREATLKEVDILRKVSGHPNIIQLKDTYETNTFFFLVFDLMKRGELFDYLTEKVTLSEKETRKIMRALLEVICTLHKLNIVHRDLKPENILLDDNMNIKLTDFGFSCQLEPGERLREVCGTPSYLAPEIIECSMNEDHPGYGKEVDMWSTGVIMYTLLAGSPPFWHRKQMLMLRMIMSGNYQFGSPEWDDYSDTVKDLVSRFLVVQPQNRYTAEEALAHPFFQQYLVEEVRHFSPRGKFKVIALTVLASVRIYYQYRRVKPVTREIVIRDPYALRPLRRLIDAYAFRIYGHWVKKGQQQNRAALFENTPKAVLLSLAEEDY
The target is the same in experiment [5]. As to conditions: at 1 µM.
The target of experiment [6] is T1, Phosphorylase b kinase gamma catalytic chain, liver/testis isoform (Homo sapiens) (UniProt P15735).
T1 sequence (whole entry): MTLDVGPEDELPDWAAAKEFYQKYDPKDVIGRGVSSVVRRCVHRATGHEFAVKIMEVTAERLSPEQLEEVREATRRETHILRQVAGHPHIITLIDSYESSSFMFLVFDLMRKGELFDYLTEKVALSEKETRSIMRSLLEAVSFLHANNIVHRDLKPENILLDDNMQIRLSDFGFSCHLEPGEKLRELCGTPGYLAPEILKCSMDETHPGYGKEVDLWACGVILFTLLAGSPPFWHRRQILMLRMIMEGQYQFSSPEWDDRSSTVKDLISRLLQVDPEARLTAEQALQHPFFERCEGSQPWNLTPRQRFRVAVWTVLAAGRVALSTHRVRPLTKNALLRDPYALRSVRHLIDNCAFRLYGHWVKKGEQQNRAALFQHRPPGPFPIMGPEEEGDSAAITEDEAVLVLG
As to conditions: at 0.1 µM.

Experiment [7] concerns the target T1, Phosphorylase b kinase gamma catalytic chain, liver/testis isoform (Homo sapiens). As to conditions: at 1 µM.
Experiment [8] addresses Serine/threonine-protein kinase pim-1 (Homo sapiens) (UniProt P11309). The note with it: at 0.1 µM.
The target is the same in experiment [9]. The note with it: at 1 µM.
Experiment [10] deals with Serine/threonine-protein kinase pim-2 (Homo sapiens) (UniProt Q9P1W9). The note with it: at 0.1 µM.
Sequence of Serine/threonine-protein kinase pim-2 (Homo sapiens) (Q9P1W9 whole entry, looked up): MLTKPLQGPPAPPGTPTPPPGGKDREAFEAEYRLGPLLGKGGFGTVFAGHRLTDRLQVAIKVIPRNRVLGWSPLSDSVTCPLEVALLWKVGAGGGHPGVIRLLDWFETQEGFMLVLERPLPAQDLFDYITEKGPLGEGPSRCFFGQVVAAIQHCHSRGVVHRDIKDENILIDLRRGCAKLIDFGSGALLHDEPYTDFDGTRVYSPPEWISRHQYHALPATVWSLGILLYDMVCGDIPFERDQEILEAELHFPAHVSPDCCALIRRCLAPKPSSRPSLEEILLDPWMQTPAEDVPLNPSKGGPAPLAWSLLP
Experiment [11] shares this target. The note with it: at 1 µM.
For experiment [12], the target named is Serine/threonine-protein kinase pim-3 (Homo sapiens) (UniProt Q86V86). As to conditions: at 0.1 µM.
The target is the same in experiment [13]. As to conditions: at 1 µM.
Experiment [14] has as its target T2, MAP kinase-activated protein kinase 5 (Homo sapiens) (UniProt Q8IW41).
T2 sequence (whole entry): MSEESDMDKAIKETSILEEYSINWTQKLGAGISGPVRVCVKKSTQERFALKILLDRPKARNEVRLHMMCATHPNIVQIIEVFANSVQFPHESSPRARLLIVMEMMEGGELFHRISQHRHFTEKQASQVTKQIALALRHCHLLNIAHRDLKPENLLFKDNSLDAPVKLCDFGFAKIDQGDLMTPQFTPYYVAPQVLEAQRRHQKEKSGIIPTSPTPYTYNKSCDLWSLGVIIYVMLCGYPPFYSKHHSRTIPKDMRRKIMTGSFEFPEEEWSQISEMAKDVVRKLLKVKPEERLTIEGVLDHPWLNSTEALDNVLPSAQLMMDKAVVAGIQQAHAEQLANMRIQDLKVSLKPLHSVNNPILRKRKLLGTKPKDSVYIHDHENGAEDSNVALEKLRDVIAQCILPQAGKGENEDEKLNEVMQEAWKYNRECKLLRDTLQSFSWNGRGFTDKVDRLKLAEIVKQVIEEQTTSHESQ
The note with it: at 0.1 µM.

Experiment [15] addresses T2, MAP kinase-activated protein kinase 5 (Homo sapiens). As to conditions: at 1 µM.
Experiment [16] deals with Serine/threonine-protein kinase SIK1 (Homo sapiens) (UniProt P57059). The note with it: at 0.1 µM.
The target is the same in experiment [17]. As to conditions: at 1 µM.
Experiment [18] deals with Serine/threonine-protein kinase SIK2 (Homo sapiens) (UniProt Q9H0K1). The note with it: at 0.1 µM.
Sequence of Serine/threonine-protein kinase SIK2 (Homo sapiens) (Q9H0K1 whole entry, looked up): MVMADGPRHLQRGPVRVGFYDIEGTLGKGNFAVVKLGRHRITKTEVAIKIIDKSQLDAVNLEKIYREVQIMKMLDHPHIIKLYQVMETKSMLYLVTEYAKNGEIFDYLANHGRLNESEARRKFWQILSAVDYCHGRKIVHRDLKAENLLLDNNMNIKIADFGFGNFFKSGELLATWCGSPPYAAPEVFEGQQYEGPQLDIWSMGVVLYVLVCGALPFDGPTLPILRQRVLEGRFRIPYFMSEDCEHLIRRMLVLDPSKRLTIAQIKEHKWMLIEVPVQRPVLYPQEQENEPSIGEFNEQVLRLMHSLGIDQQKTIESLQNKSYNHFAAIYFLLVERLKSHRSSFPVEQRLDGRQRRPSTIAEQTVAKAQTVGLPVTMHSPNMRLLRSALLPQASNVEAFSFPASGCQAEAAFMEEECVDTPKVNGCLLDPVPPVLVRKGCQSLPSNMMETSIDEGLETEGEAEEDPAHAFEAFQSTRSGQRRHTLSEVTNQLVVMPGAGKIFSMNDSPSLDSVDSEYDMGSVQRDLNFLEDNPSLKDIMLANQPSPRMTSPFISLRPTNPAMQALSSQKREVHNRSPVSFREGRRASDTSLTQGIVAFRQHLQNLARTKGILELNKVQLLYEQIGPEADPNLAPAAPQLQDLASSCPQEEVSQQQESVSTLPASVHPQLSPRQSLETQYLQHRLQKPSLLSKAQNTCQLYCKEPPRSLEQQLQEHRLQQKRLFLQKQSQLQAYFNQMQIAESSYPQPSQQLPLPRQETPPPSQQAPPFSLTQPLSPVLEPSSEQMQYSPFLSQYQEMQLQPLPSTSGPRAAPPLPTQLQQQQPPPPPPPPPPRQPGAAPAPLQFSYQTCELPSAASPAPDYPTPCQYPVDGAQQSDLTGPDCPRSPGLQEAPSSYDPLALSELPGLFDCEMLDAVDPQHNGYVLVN
Experiment [19] shares this target. The note with it: at 1 µM.
In experiment [20] the target is T3, Serine/threonine-protein kinase TBK1 (Homo sapiens) (UniProt Q9UHD2).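 Further: values are the mean TBK1 inhibition, taken from the GSK PKIS screening data.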
T3 sequence (whole entry): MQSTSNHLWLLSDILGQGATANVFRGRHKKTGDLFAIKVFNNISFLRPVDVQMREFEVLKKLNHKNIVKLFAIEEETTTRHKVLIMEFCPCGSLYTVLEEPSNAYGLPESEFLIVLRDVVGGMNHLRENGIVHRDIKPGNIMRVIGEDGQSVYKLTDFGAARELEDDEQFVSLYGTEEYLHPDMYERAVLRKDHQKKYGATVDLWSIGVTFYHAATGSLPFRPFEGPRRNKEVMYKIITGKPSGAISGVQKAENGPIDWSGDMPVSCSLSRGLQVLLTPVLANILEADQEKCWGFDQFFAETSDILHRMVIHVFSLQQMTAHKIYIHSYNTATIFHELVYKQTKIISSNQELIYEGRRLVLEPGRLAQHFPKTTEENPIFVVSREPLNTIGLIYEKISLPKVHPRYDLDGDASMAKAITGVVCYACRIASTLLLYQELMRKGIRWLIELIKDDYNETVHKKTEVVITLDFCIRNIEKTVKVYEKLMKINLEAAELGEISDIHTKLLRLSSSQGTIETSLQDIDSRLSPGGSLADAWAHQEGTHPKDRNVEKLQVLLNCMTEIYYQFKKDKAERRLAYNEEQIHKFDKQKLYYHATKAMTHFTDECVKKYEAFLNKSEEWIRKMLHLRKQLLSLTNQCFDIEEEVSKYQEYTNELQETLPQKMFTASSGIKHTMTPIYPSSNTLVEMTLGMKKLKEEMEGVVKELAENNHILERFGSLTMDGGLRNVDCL
As to conditions: at 0.1 µM.

Values joined by “and” are separate entries in the source; they are usually repeats but may differ in a detail not shown here. Identical values can stand only once.

Sequence of PAS domain-containing serine/threonine-protein kinase (Homo sapiens) (Q96RG2 whole entry, the tested form may be a part): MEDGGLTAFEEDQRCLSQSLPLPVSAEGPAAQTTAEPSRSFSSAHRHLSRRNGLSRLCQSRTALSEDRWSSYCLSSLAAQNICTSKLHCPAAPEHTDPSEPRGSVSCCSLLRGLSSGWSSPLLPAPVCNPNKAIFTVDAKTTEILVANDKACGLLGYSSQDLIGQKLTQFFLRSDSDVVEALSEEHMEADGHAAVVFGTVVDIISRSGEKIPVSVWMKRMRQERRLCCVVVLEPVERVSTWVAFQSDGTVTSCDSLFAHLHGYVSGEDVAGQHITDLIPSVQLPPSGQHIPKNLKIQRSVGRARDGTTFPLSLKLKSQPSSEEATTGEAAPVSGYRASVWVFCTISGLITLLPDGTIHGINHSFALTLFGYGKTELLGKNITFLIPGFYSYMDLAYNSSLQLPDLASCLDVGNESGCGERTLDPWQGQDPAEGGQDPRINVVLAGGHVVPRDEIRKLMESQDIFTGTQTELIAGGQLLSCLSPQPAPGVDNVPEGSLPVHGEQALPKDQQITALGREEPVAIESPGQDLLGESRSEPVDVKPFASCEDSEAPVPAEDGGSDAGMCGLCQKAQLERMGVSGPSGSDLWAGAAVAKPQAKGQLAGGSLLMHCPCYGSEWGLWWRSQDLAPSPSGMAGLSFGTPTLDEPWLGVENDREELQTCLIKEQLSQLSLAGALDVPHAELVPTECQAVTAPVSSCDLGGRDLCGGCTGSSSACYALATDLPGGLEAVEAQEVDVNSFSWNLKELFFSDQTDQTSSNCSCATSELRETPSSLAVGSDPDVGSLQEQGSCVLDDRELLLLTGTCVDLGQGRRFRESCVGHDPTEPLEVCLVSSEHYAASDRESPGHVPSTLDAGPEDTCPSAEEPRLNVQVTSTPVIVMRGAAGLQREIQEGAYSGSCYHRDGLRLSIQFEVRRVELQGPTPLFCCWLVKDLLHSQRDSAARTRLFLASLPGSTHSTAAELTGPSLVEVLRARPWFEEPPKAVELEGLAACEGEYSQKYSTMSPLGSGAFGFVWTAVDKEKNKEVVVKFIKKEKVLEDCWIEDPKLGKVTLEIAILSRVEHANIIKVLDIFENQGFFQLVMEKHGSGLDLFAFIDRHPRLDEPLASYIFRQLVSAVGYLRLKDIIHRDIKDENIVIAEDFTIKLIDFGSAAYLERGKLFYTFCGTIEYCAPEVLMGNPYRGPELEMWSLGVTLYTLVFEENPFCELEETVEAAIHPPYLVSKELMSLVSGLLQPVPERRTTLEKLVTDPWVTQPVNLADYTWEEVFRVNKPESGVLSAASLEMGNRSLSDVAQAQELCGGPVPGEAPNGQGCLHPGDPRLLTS
Sequence of Serine/threonine-protein kinase pim-1 (Homo sapiens) (P11309 whole entry, looked up): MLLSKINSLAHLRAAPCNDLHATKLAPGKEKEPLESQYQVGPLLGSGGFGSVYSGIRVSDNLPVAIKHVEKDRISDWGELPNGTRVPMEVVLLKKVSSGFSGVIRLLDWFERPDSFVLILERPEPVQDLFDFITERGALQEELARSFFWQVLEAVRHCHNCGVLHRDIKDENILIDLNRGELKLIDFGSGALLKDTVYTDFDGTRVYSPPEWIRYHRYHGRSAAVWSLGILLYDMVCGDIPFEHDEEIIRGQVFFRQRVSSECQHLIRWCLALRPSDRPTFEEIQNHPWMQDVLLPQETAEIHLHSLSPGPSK
Sequence of Serine/threonine-protein kinase MARK2 (Homo sapiens) (Q7KZI7 whole entry, the tested form may be a part): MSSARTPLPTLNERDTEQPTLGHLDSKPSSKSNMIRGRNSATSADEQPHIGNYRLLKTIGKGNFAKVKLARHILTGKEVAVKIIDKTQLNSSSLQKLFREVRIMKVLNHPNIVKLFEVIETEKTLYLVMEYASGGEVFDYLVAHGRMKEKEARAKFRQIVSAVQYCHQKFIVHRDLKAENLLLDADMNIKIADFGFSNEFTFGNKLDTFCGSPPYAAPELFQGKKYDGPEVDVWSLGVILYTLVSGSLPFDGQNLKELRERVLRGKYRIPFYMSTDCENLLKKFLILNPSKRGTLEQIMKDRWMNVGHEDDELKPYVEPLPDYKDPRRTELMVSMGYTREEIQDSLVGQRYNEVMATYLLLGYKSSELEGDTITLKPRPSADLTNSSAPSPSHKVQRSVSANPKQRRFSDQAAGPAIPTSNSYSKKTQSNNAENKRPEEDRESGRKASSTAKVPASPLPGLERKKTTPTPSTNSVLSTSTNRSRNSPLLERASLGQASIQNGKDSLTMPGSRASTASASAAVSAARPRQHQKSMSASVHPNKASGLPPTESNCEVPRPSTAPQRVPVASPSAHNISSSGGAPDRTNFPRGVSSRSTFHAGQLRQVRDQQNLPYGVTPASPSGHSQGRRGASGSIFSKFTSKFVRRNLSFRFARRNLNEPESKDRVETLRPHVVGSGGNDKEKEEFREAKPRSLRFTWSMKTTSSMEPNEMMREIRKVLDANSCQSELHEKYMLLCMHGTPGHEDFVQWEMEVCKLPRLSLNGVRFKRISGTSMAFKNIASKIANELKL

For `CNC(=O)c1cncc(/C=C/c2ccccc2C)c1`, the inhibition stood at 0.45% in experiment [1]; 0.44% in experiment [2]; 0.95% in experiment [3]; 4.3% in experiment [4]; 7.61% in [5]; 6.36% in experiment [6]. Besides, the inhibition in experiment [7] was 7.42%; in [8] it was 0.05%; in experiment [9], 2.22%; in experiment [10] it was 0.15%; in experiment [11] it was 1.06%; in [12] it was -0.06%. In addition, the inhibition came out at 5.04% in [13]; 1.79% in experiment [14]; 3.16% in [15]; 10% in experiment [16]; 39.5% in [17]; 9% in experiment [18]. Also, the inhibition in experiment [19] came to 18.5%; in experiment [20], 2.9%.
As to `CNC(=O)c1ncccc1Nc1nc(Nc2cc3c(cc2OC)CCCN3C(=O)CN(C)C)nc2[nH]ccc12`, the inhibition is 4.82% in [1]; 0.42% in experiment [2]; -3.51% in experiment [3]; 5.77% in experiment [4]; 26.6% in experiment [5]; 5.37% in experiment [6]. In addition, the inhibition worked out at 3.8% in experiment [7]; 18.9% in [8]; 65.9% in experiment [9]; 1.04% in [10]; 5.43% in [11]; 2.42% in experiment [12]. In addition, the inhibition worked out at 22.6% in experiment [13]; 0.95% in experiment [14]; 0.65% in experiment [15]; 4.63% in experiment [16]; 6.54% in experiment [17]; 3.05% in experiment [18]. The results for the inhibition in [19] and in experiment [20] were 0.1% and 5.66%, respectively.
For the molecule `Nc1nccc(-c2c(-c3ccc(F)cc3)ncn2C2CCNCC2)n1`, the inhibition in experiment [1] was 1.75% and 0.35%; in experiment [2] it was -0.64% and -0.39%; in [3], -0.63% and -0.93%; in experiment [4], -0.27% and 1.11%; in experiment [5], 2.04% and 1.58%; in [6], -6.47% and 0.35%. For the same molecule, the inhibition in experiment [7] was -6.27% and -1.71%; in experiment [8] it was 0.29% and -0.7%; in [9], 7.06% and -0.6%; in [10], -0.19% and 0.2%; in [11], 1.8% and 0.96%; in experiment [12], 0.82% and 0.07%. The inhibition was 11% and 0.53% in experiment [13]; -1.67% and 0.07% in experiment [14]; -1.48% and 0.35% in [15]; -9% and 6.76% in experiment [16]; -2.37% and 5.84% in [17]; -0.69% and 8.02% in experiment [18]. In addition, the inhibition in experiment [19] was 37.4% and 47.1%; in experiment [20] it was -1.45% and -0.58%.
Take `NS(=O)(=O)c1cccc(N/C=C2\C(=O)Nc3ccccc32)c1`: the inhibition in experiment [1] was 12.6%; in [2] it was -0.26%; in [3] it was -1.04%; in experiment [4] it was 7.73%; in experiment [5], 33.3%; in experiment [6], 5.62%. Besides, the inhibition is 13.4% in experiment [7]; 0.75% in experiment [8]; 0.73% in experiment [9]; -0.33% in [10]; 0.69% in experiment [11]; -0.71% in [12]. The inhibition is -2.38% in [13]; 1.17% in [14]; 1.53% in [15]; 5.29% in experiment [16]; 10.8% in experiment [17]; -0.72% in experiment [18]. The figures for the inhibition in experiment [19] and in experiment [20] were 11.3% and 3.79%, respectively.
For `O=C(O[C@H]1CN[C@H](C#Cc2cc3ncnc(Nc4ccc5c(ccn5Cc5cc(F)ccc5F)c4)c3s2)C1)N1CCOCC1`, the inhibition in experiment [1] was -0.27%; in [2] it was 0.1%; in experiment [3] it was -1.39%; in experiment [4], 3.09%; in [5] it was 4.72%; in [6] it was 4.96%. Moreover, the inhibition in experiment [7] was 2.49%; in [8], 0.84%; in experiment [9], 0.83%; in experiment [10], 0.44%; in [11], 0.17%; in [12], -1.4%. In addition, the inhibition is -2.6% in experiment [13]; 1.04% in [14]; 0.93% in experiment [15]; 5.35% in [16]; 7.23% in experiment [17]; 2.92% in experiment [18]. Further, the inhibition amounted to 7.13% in experiment [19] and 2.75% in experiment [20].
As to `CCS(=O)(=O)c1ccc(OC)c(Nc2ncc(-c3cccc(C(C)=O)c3)o2)c1`, the inhibition in experiment [1] is -4.12%; in [2], 0.37%; in experiment [3], 2.34%; in experiment [4], 1.7%; in experiment [5], 10.4%; in [6] it was 3.37%. The inhibition in [7] was 6.45%; in [8], 0.82%; in experiment [9], 1.66%; in experiment [10], -0.72%; in experiment [11] it was -0.01%; in experiment [12] it was 0.38%. Further, the inhibition came out at 4.79% in experiment [13]; 1.84% in [14]; 2% in experiment [15]; 6.02% in [16]; 15.1% in experiment [17]; 3.14% in [18]. Besides, the inhibition in experiment [19] was found to be 14%; in [20] it was 0.54%.
Regarding `COc1cc(N2CCN(C(C)C)CC2)ccc1Nc1nc(Nc2cccc3ncccc23)c2cc[nH]c2n1`, the inhibition in [1] was 1.39%; in experiment [2], -0.26%; in experiment [3], -0.72%; in experiment [4] it was 2.93%; in experiment [5], 28.6%; in experiment [6] it was -1.68%. The inhibition is 0.96% in experiment [7]; 0.12% in experiment [8]; 0.51% in experiment [9]; -0.9% in experiment [10]; 0.36% in experiment [11]; -0.71% in experiment [12]. Besides, the inhibition in experiment [13] was 0.17%; in experiment [14], 0.21%; in experiment [15], -0.62%; in [16] it was -2.95%; in experiment [17], 0.48%; in [18] it was -4.22%. Also, the inhibition in experiment [19] was 3.12%; in experiment [20], -0.11%.
